Assay results as given in the supplement of paper PMC12669032.
Values without a mark were called inactive.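 The calls were made as follows: active = AUC reduced over 20% with Padj below 0.05 in at least 2 of 3 replicates; inactive = otherwise.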

Columns and labels:
Assay in all cases: growth AUC relative to DMSO control (median of replicates) (fraction); higher = more growth (less inhibition), active = hit call of the paper
Conditions in all cases: 20 µM; 24 h
[1] = system: Akkermansia muciniphila
How it was run: (§1)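 Hourly OD600 readings over 24 h tracked anaerobic gut bacterial monocultures grown at 37 °C in mGAM from OD600 0.05 with 20 µM compound (1% DMSO). After the minimum OD was set to 0, area under the growth curve was normalised to the plate median of solvent-only wells, or to row and column medians on the industrial chemical plate. Values are medians of three biological replicates grown on separate days.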

[2] = system: Bacteroides caccae
How it was run: as §1

[3] = system: Bacteroides clarus
How it was run: as §1

[4] = system: Bacteroides dorei
How it was run: as §1

[5] = system: Bacteroides stercoris
How it was run: as §1

[6] = system: Bacteroides thetaiotaomicron
How it was run: as §1

[7] = system: Bacteroides uniformis
How it was run: as §1

[8] = system: Bifidobacterium longum subsp. longum
How it was run: as §1

[9] = system: Clostridium difficile
How it was run: as §1

[10] = system: Collinsella aerofaciens
How it was run: as §1

[11] = system: Coprococcus comes
How it was run: as §1

[12] = system: Escherichia coli ED1a
How it was run: as §1

[13] = system: Escherichia coli IAI1
How it was run: as §1

[14] = system: Eubacterium rectale
How it was run: as §1

[15] = system: Fusobacterium nucleatum subsp. animalis
How it was run: as §1

[16] = system: Lactobacillus gasseri
How it was run: as §1

[17] = system: Lactobacillus paracasei
How it was run: as §1

[18] = system: Odoribacter splanchnicus
How it was run: as §1

[19] = system: Parabacteroides distasonis
How it was run: as §1

[20] = system: Parabacteroides merdae
How it was run: as §1

Row | Compound | growth AUC [1] | growth AUC [2] | growth AUC [3] | growth AUC [4] | growth AUC [5] | growth AUC [6] | growth AUC [7] | growth AUC [8] | growth AUC [9] | growth AUC [10] | growth AUC [11] | growth AUC [12] | growth AUC [13] | growth AUC [14] | growth AUC [15] | growth AUC [16] | growth AUC [17] | growth AUC [18] | growth AUC [19] | growth AUC [20]
1 | O=S(Cc1ccc(Cl)cc1)c1ccc(Cl)cc1 (stereo not given) | 0.934 | 0.961 | 0.978 | 0.986 | 0.964 | 0.946 | 0.983 | 1.05 | 0.977 | 0.972 | 1 | 0.986 | 0.981 | 1.09 | 0.94 | 0.899 | 1.24 | 1.01 | 0.947 | 1
2 | CC(C)N(C)S(=O)(=O)NC(=O)c1cc(-n2c(=O)cc(C(F)(F)F)[nH]c2=O)c(F)cc1Cl | 0.971 | 0.993 | 0.983 | 0.967 | 1.1 | 1 | 1.03 | 0.962 | 0.982 | 0.953 | 0.971 | 0.995 | 1 | 0.959 | 1.08 | 1.03 | 0.893 | 1.03 | 0.961 | 1.02
3 | Cc1nn(C)c(Oc2ccccc2)c1/C=N/OCc1ccc(C(=O)OC(C)(C)C)cc1 | 1.04 | 1.01 | 1.03 | 0.974 | 0.961 | 0.982 | 0.969 | 0.944 | 1.02 | 0.963 | 0.996 | 0.984 | 0.991 | 0.907 | 0.973 | 0.901 | 1.01 | 1.01 | 1.03 | 0.925
4 | COc1nc(C)nc(NC(=O)NS(=O)(=O)c2ccccc2OCCCl)n1 | 1.06 | 1.09 | 1.01 | 1.02 | 1.02 | 0.985 | 1.01 | 1 | 0.998 | 0.993 | 1.02 | 0.948 | 1 | 0.987 | 0.953 | 0.933 | 0.982 | 1 | 0.98 | 0.97
5 | COC(=O)CSc1cc(N=c2sc(=O)n3n2CCCC3)c(F)cc1Cl | 1.11 | 1 | 0.999 | 0.945 | 1.04 | 0.94 | 0.988 | 0.985 | 0.982 | 1.01 | 0.999 | 1.02 | 0.963 | 1.12 | 1.03 | 0.862 | 0.974 | 1.01 | 0.796 | 0.967
6 | COC(=O)c1ccccc1S(=O)(=O)NC(=O)n1nc(OCC(C)O)n(C)c1=O (stereo not given) | 0.933 | 1 | 0.962 | 0.992 | 0.982 | 0.994 | 1.03 | 0.956 | 0.951 | 1.02 | 0.991 | 0.99 | 0.991 | 1.08 | 1.02 | 1.01 | 1.03 | 0.943 | 1.03 | 0.996
7 | COC(=O)c1ccc(CNS(C)(=O)=O)cc1S(=O)(=O)NC(=O)Nc1nc(OC)cc(OC)n1 | 0.864 | 0.988 | 1.02 | 1.01 | 0.871 | 0.991 | 1.01 | 0.917 | 1.02 | 1.01 | 1.04 | 1.02 | 1.01 | 1.01 | 0.977 | 0.961 | 0.925 | 1.07 | 1.03 | 1.02
8 | Oc1ccc2ccccc2c1N=Nc1ccccc1 | 1 | 0.973 | 1.01 | 0.977 | 0.972 | 1 | 1 | 0.942 | 0.991 | 0.917 | 0.858 | 1.01 | 1.01 | 0.983 | 1 | 0.973 | 0.733 (active) | 1.04 | 0.905 | 1.05
9 | CC(=O)Oc1c(Cl)c(Cl)c(Cl)c(Cl)c1Cl | 0.861 | 0.559 (active) | 0.585 (active) | 0.66 (active) | 0.448 (active) | 0.565 (active) | 0.52 (active) | 0.942 | 0.784 (active) | 0.937 | 0.953 | 0.936 | 0.808 | 0.942 | 0.782 | 0.871 | 1.05 | 0.548 (active) | 0.542 (active) | 0.558 (active)
10 | CCc1cccc(C)c1NC(=O)CS(=O)(=O)[O-].[Na+] | 0.926 | 1.03 | 0.962 | 1.03 | 0.937 | 1.01 | 0.991 | 0.975 | 1.06 | 1.11 | 0.996 | 0.954 | 0.983 | 0.974 | 0.945 | 1.04 | 0.949 | 1.01 | 1.02 | 0.989
11 | CN(C(=O)NC(C)(C)c1ccccc1)c1ccccc1 | 0.911 | 1.04 | 0.999 | 0.988 | 0.824 | 1.01 | 1.03 | 0.916 | 1.04 | 0.969 | 1.01 | 1.01 | 0.974 | 0.981 | 0.909 | 1.01 | 0.951 | 1.1 | 0.952 | 1
12 | NC(=O)c1nn(-c2c(Cl)cc(C(F)(F)F)cc2Cl)c(N)c1S(=O)C(F)(F)F (stereo not given) | 0.886 | 0.973 | 0.953 | 0.995 | 0.965 | 0.972 | 0.977 | 0.976 | 1 | 0.985 | 0.958 | 0.964 | 0.983 | 1.07 | 0.945 | 0.937 | 0.982 | 0.948 | 1.02 | 0.962
13 | COc1cc(OC)nc(NC(=O)NS(=O)(=O)Nc2ccccc2C(=O)N(C)C)n1 | 1.01 | 1 | 0.983 | 1.02 | 0.982 | 0.986 | 1.01 | 0.975 | 0.974 | 0.992 | 0.994 | 0.981 | 0.992 | 0.972 | 0.94 | 1.03 | 0.939 | 0.997 | 1.03 | 1.02
14 | NS(=O)(=O)[O-].[NH4+] | 1.11 | 1.01 | 1.03 | 1.02 | 1.05 | 1.02 | 1.05 | 1.06 | 1.05 | 0.998 | 1.06 | 1.03 | 1.02 | 1.09 | 1.09 | 0.996 | 0.997 | 0.988 | 1.02 | 1.06
15 | CN(C)C(=O)Nc1ccc(Cl)c(Cl)c1 | 0.951 | 0.995 | 0.975 | 0.981 | 1.08 | 0.99 | 0.954 | 1.09 | 0.965 | 0.992 | 1.02 | 0.985 | 0.963 | 0.978 | 1.02 | 0.968 | 0.971 | 0.888 | 1.09 | 0.907
16 | C[C@@]1(c2ccccc2)NC(=O)N(Nc2ccccc2)C1=O | 0.931 | 1.04 | 0.973 | 1 | 0.965 | 0.992 | 1.01 | 0.96 | 1 | 1.02 | 1.03 | 1.02 | 1.01 | 0.948 | 1 | 1.05 | 0.955 | 0.993 | 1.02 | 0.996
